Results: PubChem BioAssay AID588335 (The Scripps Research Institute Molecular Screening Center, 2011)
Out of some 360,000 compounds screened, about 4,500 (1.2%) were called active. This is one part of a sample in which actives are shown more often than they occur. No stated cut-off is given here; in the data, active means inhibition above about 30%; inactive means the rest.

Assay: GDH-TPI coupling enzyme inhibitors, primary screen, artefact control for M. tuberculosis FBA inhibitor project, biochemical, absorbance, full deck (AID 588335);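 further: 0% = DMSO wells and 100% = wells lacking the enzyme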
Settings: GDH-TPI coupled enzyme counterscreen, NADH absorbance; at 4.8 µM; active compounds read high

SMILES	inhibition
Cn1c(SCC(=O)Nc2ccc(N3CCOCC3)cc2)nnc1C(F)(F)F	2.16% (inactive)
CCN(CC)C(=O)C1CCCN(Cc2cccc(Cl)c2)C1 (configuration not stated)	11.3% (inactive)
C/C(=N/NC(=S)Nc1ccccc1)c1ccc2c(c1)OCO2	12.9% (inactive)
Cc1cc(=O)[nH]c(N/N=C/c2c(C)nn(-c3ccccc3Cl)c2Cl)n1	3.41% (inactive)
CN(C(=O)c1cccc(NC(=O)Cc2ccc([N+](=O)[O-])cc2)c1)C1CCC1	6.17% (inactive)
CCc1ccc(C(=O)COC(=O)c2ccco2)cc1	-8.19% (inactive)
CCN(CC(=O)NC(=O)NCc1ccccc1)Cc1nc2ccccc2c(=O)[nH]1	-1.22% (inactive)
O=C(Cn1nnc(-c2ccccc2)n1)N/N=C/c1ccc(-c2ccc(Cl)cc2)o1	11.2% (inactive)
CCN(CC)C(=O)C(C)N1c2cccc3cccc(c23)S1(=O)=O (configuration not stated)	9.73% (inactive)
CCN(C[C@H]1N[C@@](CC)(C(=O)OC)[C@H]2C(=O)N(C)C(=O)[C@@H]12)C(=O)Nc1ccc(F)cc1	0% (inactive)
O=C(CCN1C(=O)c2ccccc2C1=O)NCCCn1ccnc1	-1.58% (inactive)
C/C(=C(\C#N)C(=O)NCCCN1CCOCC1)N(C)C	7.8% (inactive)
Cc1nnc(NC(=O)CCC(=O)N2CCC(C)CC2)s1	-8.68% (inactive)
Oc1c(Br)cc(/C=N/NC(=S)NCC2CCCO2)cc1Br (configuration not stated)	37.8% (active)
CCCOc1cccc(C(=O)Nc2nnn(CCC)n2)c1	3.11% (inactive)
Cc1c(C=O)c2ccccn2c1C(=O)c1ccncc1	23.7% (inactive)
COc1ccc(/C=N/Nc2nc(-c3ccc(C)cc3)c(C#N)c(=O)[nH]2)cc1	10% (inactive)
COc1ccc(NC2=CC(=S)NC(C)(C)C2)cc1	31.3% (active)
O=C(Nc1ccc(F)c([N+](=O)[O-])c1)C1CCCO1 (configuration not stated)	7.32% (inactive)
Oc1ccc(/C=N/N(Cc2ccccc2)c2ccccc2)cc1	11.2% (inactive)
COc1cccc(/C=C/c2ccc3ccccc3n2)c1OC(C)=O	22.8% (inactive)
Cc1ccccc1C(CC(=O)c1cccs1)C(C#N)C#N (configuration not stated)	0% (inactive)

SMILES	inhibition
Cc1ccc(C(=O)N/C(=C/c2ccc(-c3cccc([N+](=O)[O-])c3)o2)C(=O)NCCCN(C)C)cc1	58.5% (active)
COc1cccc(C(=O)Nc2nnc(S(=O)(=O)N3CCOCC3)s2)c1	23.5% (inactive)
CCOC(=O)c1cccnc1NC(=O)c1ccncc1	-7.37% (inactive)
COc1cccc(N2CCN(c3ccc4nnc(CCC(=O)N5CCN(C)CC5)n4n3)CC2)c1	-6.09% (inactive)
CCCCC1S/C(=N/N=C/c2cccs2)NC1=O (configuration not stated)	23.8% (inactive)
CC(=O)N[C@@H](C)C(=O)N1CCC(n2nccc2NC(=O)CCCc2ccccc2)CC1	8.3% (inactive)
C=CCOC(=O)C1=C(C)N=C2SCCC(=O)N2C1/C=C/c1ccccc1OC (configuration not stated)	6.07% (inactive)
CCOc1ccc(/C=C(/NC(=O)c2ccccc2)C(=O)NCCC(=O)O)cc1	0.32% (inactive)
COC(=O)C(c1ccccc1)N1CCCCCC1 (configuration not stated)	-4.27% (inactive)
O=C(Nc1ccc(Br)c2cccnc12)c1ccc(Cn2cc([N+](=O)[O-])cn2)o1	4.69% (inactive)
CC(=NNC(=O)c1ccncc1)c1ccc(Cl)c(Cl)c1	0.88% (inactive)
C=CCn1c(=NC(=O)c2ccc(S(=O)(=O)N3CCCC3)cc2)sc2cc(NC(C)=O)ccc21	28.4% (inactive)
COc1cc(OC)cc(C(=O)Nc2ccc(-c3nc4ccccc4o3)c(O)c2)c1	31.5% (active)
COc1ccccc1C(C)NC(=O)Cc1ccsc1 (configuration not stated)	6.79% (inactive)
COc1cc(C(=O)N2CCN(S(=O)(=O)c3ccc(C(C)C)cc3)CC2)ccc1OCC(=O)N1CCOCC1	-5.56% (inactive)
NC(N)=NCCCc1cn(CC(=O)N2CCNCC2)nn1	1.79% (inactive)
Cc1ccc(C)c(N2CCN(C(=O)CCc3nc(-c4cccc(C(F)(F)F)c4)no3)CC2)c1	0% (inactive)
CC(Oc1ccccc1[N+](=O)[O-])C(=O)N/N=C/c1ccoc1 (configuration not stated)	5.72% (inactive)
CCSc1nc2sc3c(c2c(=O)n1-c1ccc(C)cc1)CCN(C)C3	30.7% (active)
CC1(C(=O)Nc2ccccc2Br)CCN1C(=O)CC1CC1 (configuration not stated)	-0.89% (inactive)
Cc1ccc(N=C2NC(=O)c3cccc([N+](=O)[O-])c32)cc1	13.5% (inactive)
Cc1ccc(S(=O)(=O)N(NC2=NS(=O)(=O)c3ccccc32)C(=O)c2ccccc2)cc1	4.78% (inactive)

SMILES	inhibition
COc1ccc(N(CC(=O)N/N=C/c2cccs2)S(=O)(=O)c2ccc(OC)c(OC)c2)cc1	7.97% (inactive)
N#Cc1ccc(Cn2cc(C(=O)c3ccco3)c3ccccc32)cc1	31.5% (active)
O=C(CCNS(=O)(=O)c1ccc(Br)s1)NCc1ccccc1Cl	-5.73% (inactive)
CC(Oc1cc2oc(=O)c3c(c2cc1Cl)CCCC3)C(=O)NCc1ccncc1 (configuration not stated)	30.8% (active)
O=C(CN1C(=O)S/C(=C\c2ccccc2Cl)C1=O)NC1C=CS(=O)(=O)C1 (configuration not stated)	35.4% (active)
Cc1c(C)c2c(OCC(=O)N[C@@H](C(=O)O)c3ccccc3)cc3c(c2oc1=O)CCC(C)(C)O3	35.3% (active)
COc1ccc(/C=N/NC(=O)c2ccc3c(c2)OCCO3)c(OC)c1	35.4% (active)
COCCNc1nc(N)c([N+](=O)[O-])c(NCCO)n1	26.7% (inactive)
COc1cccc(N2CC(C(=O)NCc3n[nH]c(=O)c4ccccc34)CC2=O)c1 (configuration not stated)	3.52% (inactive)
COc1ccc(C(N)c2csc(NC(=O)Nc3cccc(C(F)(F)F)c3)n2)cc1 (configuration not stated)	-1.33% (inactive)
Cc1cc(C)c2nc3nc(C)cc(C)c3c(N)c2c1	4.65% (inactive)
O=C1C=C(c2ccnc3cc(Cl)ccc23)C[C@@H](c2ccc3c(c2)OCO3)C1	1.34% (inactive)
O=C(ON=C1CCN(S(=O)(=O)c2ccccc2)CC1)c1ccc(Cl)cc1	4.57% (inactive)
O=C(O)c1ccc2c(=O)n3c(nc2c1)/C(=C/c1ccc(Cl)c([N+](=O)[O-])c1)CC3	-3.69% (inactive)
Cc1cccc(NS(=O)(=O)c2ccc(-c3cnc(C4CC4)o3)cc2)c1	-5.68% (inactive)
COc1ccc(C(=O)CN2C(=O)NC(C)(c3ccc(C)cc3)C2=O)cc1OC (configuration not stated)	-0.32% (inactive)
COc1cc(NC(=O)C2=CC(c3ccco3)=NS(=O)(=O)N2C)cc(OC)c1OC	30.4% (inactive)
CCOC(=O)c1c(C)[nH]c(C)c1C(=O)COC(=O)/C=C/c1cccc([N+](=O)[O-])c1	5.36% (inactive)
COc1cc(Cn2c3ccc(NC(=O)CC(C)c4ccccc4)cc3c(=O)n2C)ccc1F (configuration not stated)	4% (inactive)
Cc1ccc(/C=N/NC(=O)c2cc3ccccc3cc2O)o1	34.5% (active)
CSCC[C@H](NC(=O)NCc1cccs1)C(=O)O	-3.14% (inactive)
O=C(O)C1=CCCN(CCON=C(c2ccccc2)c2ccccc2)C1	-4.66% (inactive)

SMILES	inhibition
Cc1ccc(/C=N/NC(=O)Cn2nc(C)c(Br)c2C)o1	5.47% (inactive)
O=C(NCc1cccnc1)c1cc(C2CCCN(C(=O)CCCc3ccccc3)C2)on1 (configuration not stated)	-5.31% (inactive)
Cn1c(=NC(=O)c2ccco2)sc2cccc(F)c21	51% (active)
CCN1C(=O)[C@H]2[C@@H](c3ccc(SC4CCCCC4)c(OC)c3)N[C@@](Cc3ccccc3)(C(=O)OC)[C@H]2C1=O	9.48% (inactive)
CCOC(=O)c1sc(=S)n(-c2cccc(OC)c2)c1N	33.3% (active)
Cc1ccc(-n2c(SCC(=O)NCCC3=CCCCC3)nc3n[nH]c(C)c3c2=N)cc1Cl	-1.52% (inactive)
Cc1ccc(C(=O)Nc2nnc(-c3ccncc3)s2)o1	36.5% (active)
COc1ccc(N2CCN(CCNC(=O)c3nnc(Cc4c(F)cccc4Cl)o3)CC2)cc1	5.33% (inactive)
COCCCNC(=S)N(Cc1ccccc1)Cc1ccc(F)cc1	-5.1% (inactive)
CC(N=Cc1nc(-c2ccccc2)oc1O)c1ccccc1 (configuration not stated)	46.8% (active)
CCCN(CC(=O)Nc1ccccc1C)C(=O)c1ccc2[nH]c3c(c2c1)CC(C)CC3 (configuration not stated)	18.2% (inactive)
COc1cccc(CNC(=O)COc2cc(O)c3c(c2)OC(C)(C)CC3=O)c1	0% (inactive)
COc1ccc(CC(=O)c2ccc(O)cc2O)cc1OC	26.1% (inactive)
Cc1cc(C(=O)N2CCCC2(C)C(=O)O)c(C)o1 (configuration not stated)	-1.83% (inactive)
Cc1cc(NC(=O)CN2C(=O)NC(C)(CCc3ccccc3)C2=O)no1 (configuration not stated)	-0.61% (inactive)
O=C(c1ccc(Cn2cc([N+](=O)[O-])cn2)o1)N1CCCC1	-17.2% (inactive)
CCOC(=O)CN(C(=O)CN1CCOCC1)c1ccc(Br)cc1	9.62% (inactive)
COc1ccc(Cl)cc1C=CC=Nc1ccc(S(N)(=O)=O)cc1	5.17% (inactive)
COc1ccc(NC(=O)NCCN2CCN(c3ccc(C)cc3)CC2)c(Cl)c1	32.2% (active)
CCN(CC)c1ccc(C(=O)NNC(=O)CCc2nc3ccccc3c(=O)[nH]2)cc1	30.9% (active)
CN(C(=O)CSc1nc(C2CC2)nc2ccccc12)c1nc(-c2ccccc2)cs1	8.44% (inactive)
